This passage reports growth results from PubChem BioAssay (NCI).

Molecules are shown by their SMILES. About 83,000 compounds went through this panel and 20% of them were active in at least one assay; those are over-represented in the sample as a whole.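 Testing used 96-well plates and a 48-hour single-concentration exposure. Example: -40 means 40% of the starting cells died.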 A number with no mark means an inactive call. Calls of active or inactive are those of the source. The calls were made as follows: active = growth percent below 10; inactive = the rest.

Common to all, as to assay: NCI-60 one-dose screen, 48 h (100 = growth as untreated, 0 = no growth, -100 = all killed)
The test system of assay [1] is DU-145 prostate. Particulars: 10 µM unless noted.
The test system of assay [2] is K-562 leukemia. Particulars: 10 µM unless noted.
For assay [3], the system named is MALME-3M melanoma. As to conditions: 10 µM unless noted.
The test system of assay [4] is MDA-MB-231 breast. As to conditions: 10 µM unless noted.
Assay [5] deals with RXF 393 renal. Particulars: 10 µM unless noted.
Assay [6] has as its system SF-268 CNS. Particulars: 10 µM unless noted.
The test system of assay [7] is SF-295 CNS. Particulars: 10 µM unless noted.
Assay [8] deals with SF-539 CNS. As to conditions: 10 µM unless noted.
In assay [9] the test system is UACC-257 melanoma. As to conditions: 10 µM unless noted.
Assay [10] relates to M14 melanoma. As to conditions: 10 µM unless noted.
In assay [11] the test system is HCT-15 colon. As to conditions: 10 µM unless noted.
Assay [12] has as its system HT29 colon. As to conditions: 10 µM unless noted.
Assay [13] has as its system SNB-75 CNS. Particulars: 10 µM unless noted.
Assay [14] concerns SNB-19 CNS. Particulars: 10 µM unless noted.
The subject of assay [15] is U251 CNS. As to conditions: 10 µM unless noted.
The subject of assay [16] is PC-3 prostate. As to conditions: 10 µM unless noted.
Assay [17] has as its system SK-MEL-5 melanoma. Particulars: 10 µM unless noted.
In assay [18] the test system is UACC-62 melanoma. Particulars: 10 µM unless noted.
In assay [19] the test system is SK-MEL-28 melanoma. As to conditions: 10 µM unless noted.
Assay [20] relates to LOX IMVI melanoma. Particulars: 10 µM.

`O=C(Nc1cccc(-n2cnc3cc(-c4ccc(O)cc4)ccc32)c1)C1CC1`: the growth is 28.5% in assay [1]; 12.2% in [2]; 46.3% in [3]; 32.3% in assay [4]; 14.1% in assay [5]; 34.9% in [6]. Further, the growth is 6.04% (active) in [7]; -6.53% (active) in [8]; 73.3% in assay [9]; 40.5% in assay [10]; 11.9% in [11]; 8.01% (active) in [12]. In addition, the growth was -5.51% (active) in assay [13]; 32.9% in assay [14]; 9.54% (active) in [15]; 47% in assay [16]; 7.19% (active) in assay [17]; 38.5% in assay [18]. In [19], the growth is 54.3%.

`COc1cc(/C=C/C(=O)c2ccc(C)cc2)ccc1Oc1nc(Nc2ccc(F)cc2)nc(N(C)C)n1`: the growth in assay [1] was 50.1%; in [2] it was 26.8%; in assay [3], 69%; in [4] it was 31.2%; in assay [5], 47.8%; in assay [6], 47.1%. The growth in assay [7] is 30%; in assay [8], -31.9% (active); in [9] it was 41.3%; in [10], 56.9%; in assay [11] it was 17.3%; in assay [12] it was 44.1%. For the same compound, the growth in [13] was 50.8%; in assay [14], 23.4%; in assay [15], 11.3%; in assay [16] it was 50.8%; in assay [17], 30.5%; in [18], 42.1%. Further, the growth in assay [19] was 73.4%.

On to `Cn1cc(-c2nnc(N)nc2-c2c[nH]c3ccc(F)cc23)c2cccnc21`, for which the growth was 80.2% in [1]; 15.7% in [2]; 44.8% in assay [3]; 51.6% in assay [4]; 65.4% in assay [5]; 61% in assay [6]. The growth was 25.6% in [7]; 47.2% in [8]; 72.7% in [9]; 21.6% in assay [10]; 28.5% in assay [11]; 16.8% in assay [12]. Also, the growth in assay [13] was 24.4%; in assay [14] it was 52.2%; in [15] it was 37.3%; in assay [16], 63.7%; in [17] it was 20.9%; in assay [18] it was 36.9%. For the same compound, the growth in assay [19] was 63.2%.

For the compound `O=C1c2c(c3c4cc(F)ccc4oc3c3[nH]c4ccc(Br)cc4c23)C(=O)N1O`, the growth in assay [1] was 24.6%; in [2], 40.3%; in assay [3] it was 7.44% (active); in assay [4], 66.4%; in assay [5], 29.2%; in [6] it was 2.64% (active). Further, the growth in assay [7] was 20%; in assay [8], -10.9% (active); in assay [9], 88.5%; in assay [10] it was 14.3%; in [11], 48.1%; in assay [12], 68.6%. For the same compound, the growth in assay [13] was -13.7% (active); in [14], 14.2%; in assay [15], 18.5%; in assay [16], 20.2%; in assay [17], 6.06% (active); in [18] it was 18.6%. In assay [19], the growth is 43.6%.

Take `C#C[C@]1(O)CC[C@H]2[C@@H]3CC=C4c5sc(-c6ccc([N+](=O)[O-])cc6)nc5CC[C@]4(C)[C@H]3CC[C@@]21C`: the growth is 6.96% (active) in assay [1]; 5.27% (active) in assay [2]; -28.9% (active) in assay [3]; -23.5% (active) in assay [4]; -21.7% (active) in [5]; 44.5% in assay [6]. Also, the growth in assay [7] was -41.3% (active); in [8], -49% (active); in assay [9] it was 32.7%; in assay [10], -53.7% (active); in [11], -41.4% (active); in [12], -80.4% (active). The growth in assay [13] is 93.7%; in [14] it was 34.5%; in assay [15] it was 0.123% (active); in [16], 1.72% (active); in assay [17], 23%; in [18], 10.6%. Further, the growth in [20] was -59.9% (active); in [19], -44.8% (active).

For the compound `COc1cc2c(c(OC)c1OC)C(=O)CC(c1cccc(NC(=O)c3cc(NC(=O)[C@@H](N)CO)ccc3C)c1)O2` (some centres undefined), the growth is 119% in assay [1]; 91.4% in assay [2]; 103% in [3]; 111% in assay [4]; 119% in assay [5]; 111% in assay [6]. The growth in assay [7] was 101%; in assay [8], 99.7%; in [9], 104%; in assay [10], 119%; in [11], 110%; in [12], 102%. In addition, the growth is 135% in assay [13]; 109% in assay [14]; 112% in assay [15]; 107% in assay [16]; 104% in assay [17]; 109% in [18]. Besides, the growth in assay [19] is 109%.

Take `COc1cc2oc(-c3cccc(C(=O)Nc4ccc(Cl)cc4)c3)cc(=O)c2c(OCCNC(=O)[C@@H](N)CCC(=O)O)c1OC`: the growth in assay [1] is 86.9%; in assay [2] it was 32.2%; in [3] it was 76.1%; in assay [4], 30.5%; in assay [5], 9.77% (active); in assay [6] it was 94.7%. Also, the growth in assay [7] is 86.4%; in [8] it was 75.4%; in assay [9] it was 100%; in assay [10], 16.7%; in assay [11], 78%; in [12] it was 50.6%. Moreover, the growth in assay [13] was 86.4%; in assay [14], 93.6%; in assay [15], 87.4%; in [16], 79%; in assay [17], 83.6%; in assay [18] it was 100%. The growth in assay [19] is 78.8%.
